In PubChem BioAssay (NCI):
The panel holds about 83,000 compounds, 20% with a hit somewhere; the sample as a whole holds those more often.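 For each line, cells grew in 96-well plates with the test compound present at a single concentration for 48 hours.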 Calls of active or inactive are those of the source. How the source made its calls: active means growth percent below 10; inactive means the rest.

Assays:
Test in all cases: NCI-60 one-dose screen, 48 h (100 = growth as untreated, 0 = no growth, -100 = all killed)
SK-MEL-2 melanoma = conditions: 10 µM unless noted
EKVX NSCLC = conditions: 10 µM unless noted
SN12C renal = conditions: 10 µM unless noted
UO-31 renal = conditions: 10 µM unless noted
TK-10 renal = conditions: 10 µM unless noted
ACHN renal = conditions: 10 µM unless noted
CAKI-1 renal = conditions: 10 µM unless noted
A498 renal = conditions: 10 µM unless noted
CCRF-CEM leukemia = conditions: 10 µM unless noted
MOLT-4 leukemia = conditions: 10 µM unless noted
SR leukemia = conditions: 10 µM unless noted
RPMI-8226 leukemia = conditions: 10 µM unless noted
OVCAR-8 ovarian = conditions: 10 µM unless noted
OVCAR-5 ovarian = conditions: 10 µM unless noted
OVCAR-4 ovarian = conditions: 10 µM unless noted
SK-OV-3 ovarian = conditions: 10 µM unless noted
IGROV1 ovarian = conditions: 10 µM unless noted
OVCAR-3 ovarian = conditions: 10 µM unless noted
HS 578T breast = conditions: 10 µM
NCI/ADR-RES ovarian = conditions: 10 µM unless noted

Measured: growth

COc1ccc(-n2nc(C(=O)NCC(=O)Nc3nc4cc(OC)ccc4s3)c3ccccc3c2=O)cc1
inactive: EKVX NSCLC 30.4% | SN12C renal 41.7% | CCRF-CEM leukemia 92.7% | MOLT-4 leukemia 58.5% | SR leukemia 86.8% | RPMI-8226 leukemia 39.1% | OVCAR-5 ovarian 44.6%
active: SK-MEL-2 melanoma -19.9% | UO-31 renal -0.0591% | TK-10 renal -41.9% | ACHN renal -1.26% | CAKI-1 renal -27.5% | A498 renal -2.05% | OVCAR-8 ovarian -12.4% | OVCAR-4 ovarian -20.4% | SK-OV-3 ovarian -18.5% | IGROV1 ovarian -3.66% | OVCAR-3 ovarian 3.53% | HS 578T breast -4.47% | NCI/ADR-RES ovarian 1.75%

C[C@]12CCc3nc(Nc4ccc(O)cc4)sc3C1=CC[C@@H]1[C@@H]2CC[C@]2(C)/C(=N/NC(N)=S)CC[C@@H]12
active: SK-MEL-2 melanoma -13.5% | EKVX NSCLC -19.1% | SN12C renal -46.7% | UO-31 renal -42% | TK-10 renal -7.19% | ACHN renal -72.4% | CAKI-1 renal -36.2% | CCRF-CEM leukemia -7.49% | MOLT-4 leukemia -5.84% | SR leukemia -5.27% | RPMI-8226 leukemia -16.3% | OVCAR-8 ovarian 4.45% | OVCAR-4 ovarian -16.9% | SK-OV-3 ovarian -19% | IGROV1 ovarian -61.2% | OVCAR-3 ovarian -68.8% | HS 578T breast -4.57%
inactive: A498 renal 93.1% | OVCAR-5 ovarian 49.9% | NCI/ADR-RES ovarian 15%

CSC(=S)N/N=C(\C)c1ccccn1
inactive: SK-MEL-2 melanoma 21.7% | SN12C renal 24.2% | TK-10 renal 41.7% | ACHN renal 14.8% | RPMI-8226 leukemia 12% | OVCAR-8 ovarian 14.6% | OVCAR-5 ovarian 27.1% | SK-OV-3 ovarian 30.2% | IGROV1 ovarian 19.4% | HS 578T breast 38.1% | NCI/ADR-RES ovarian 12.8%
active: EKVX NSCLC 4.31% | UO-31 renal -0.858% | CAKI-1 renal -9.67% | A498 renal -3.97% | CCRF-CEM leukemia 7.65% | MOLT-4 leukemia 0.153% | SR leukemia -3.68% | OVCAR-3 ovarian 5.95%

COC(=O)c1cc(Cl)cc([N+](=O)[O-])c1O
inactive: SK-MEL-2 melanoma 135% | EKVX NSCLC 88.8% | SN12C renal 108% | UO-31 renal 87.1% | TK-10 renal 118% | ACHN renal 106% | CAKI-1 renal 92.6% | A498 renal 89.5% | CCRF-CEM leukemia 25.6% | MOLT-4 leukemia 61.6% | SR leukemia 63.5% | RPMI-8226 leukemia 93.3% | OVCAR-8 ovarian 105% | OVCAR-5 ovarian 93.7% | OVCAR-4 ovarian 122% | SK-OV-3 ovarian 116% | OVCAR-3 ovarian 114% | HS 578T breast 107% | NCI/ADR-RES ovarian 114%

Nc1nc2ccc([C@@H]3Nc4ccc5[nH]ncc5c4[C@H]4[C@H]5CCC(C5)[C@H]43)cc2s1
inactive: EKVX NSCLC 16.2% | SN12C renal 11.4% | UO-31 renal 30.4% | TK-10 renal 46.3% | ACHN renal 29.7% | CAKI-1 renal 29.8% | CCRF-CEM leukemia 21.2% | SR leukemia 51.1% | RPMI-8226 leukemia 19.5% | OVCAR-8 ovarian 37.5% | OVCAR-4 ovarian 14.4% | IGROV1 ovarian 33.3% | NCI/ADR-RES ovarian 17.4%
active: SK-MEL-2 melanoma -1.54% | A498 renal -2.86% | MOLT-4 leukemia 7.02% | SK-OV-3 ovarian -17.5% | OVCAR-3 ovarian -6.66% | HS 578T breast 8.66%

CCCCN(CCCC)CCC(O)c1cc2ccc(C(F)(F)F)cc2c2cc(C(F)(F)F)ccc12 (configuration not stated)
inactive: SK-MEL-2 melanoma 55% | EKVX NSCLC 70% | SN12C renal 46.9% | UO-31 renal 19.6% | TK-10 renal 74.4% | ACHN renal 49.9% | CAKI-1 renal 38.6% | A498 renal 56.4% | CCRF-CEM leukemia 36.2% | MOLT-4 leukemia 28.7% | OVCAR-8 ovarian 48.6% | OVCAR-5 ovarian 74.9% | SK-OV-3 ovarian 74.2% | IGROV1 ovarian 40.3% | OVCAR-3 ovarian 30.2% | HS 578T breast 58% | NCI/ADR-RES ovarian 59.8%
active: SR leukemia -36.8% | RPMI-8226 leukemia -9.02%

CCOC(=O)NNc1cccc(Cl)c1
inactive: SK-MEL-2 melanoma 116% | EKVX NSCLC 90.6% | SN12C renal 114% | UO-31 renal 70.6% | TK-10 renal 120% | ACHN renal 93.5% | CAKI-1 renal 90% | A498 renal 85.5% | CCRF-CEM leukemia 103% | MOLT-4 leukemia 113% | SR leukemia 102% | RPMI-8226 leukemia 98.8% | OVCAR-8 ovarian 106% | OVCAR-5 ovarian 88.3% | OVCAR-4 ovarian 106% | SK-OV-3 ovarian 105% | IGROV1 ovarian 94.9% | HS 578T breast 104% | NCI/ADR-RES ovarian 99.3%

CC(C)c1ccc(Cn2ccc3c4c(N)nc(NC5CC5)nc4ccc32)cc1
active: SK-MEL-2 melanoma -82.6% | EKVX NSCLC -84.2% | SN12C renal -91.5% | UO-31 renal -99% | TK-10 renal -97.2% | ACHN renal -98.9% | CAKI-1 renal -98.6% | A498 renal -82.3% | CCRF-CEM leukemia -16.3% | MOLT-4 leukemia -42.8% | SR leukemia -45.8% | RPMI-8226 leukemia -54.7% | OVCAR-4 ovarian -37.4% | SK-OV-3 ovarian -87.2% | IGROV1 ovarian -87.4% | OVCAR-3 ovarian -87.6% | HS 578T breast -57.1% | NCI/ADR-RES ovarian -74.4%

CCN(CC)c1ccc2nc3c4ccccc4c(=O)cc-3n(-c3ccccc3)c2c1
active: SK-MEL-2 melanoma -37.2% | EKVX NSCLC -4.16% | UO-31 renal -26.2% | ACHN renal -1% | CAKI-1 renal -17.8% | MOLT-4 leukemia 2.41% | SR leukemia -5.63% | RPMI-8226 leukemia 6.27% | OVCAR-8 ovarian 7.52% | OVCAR-4 ovarian 6.28% | SK-OV-3 ovarian 3.71% | OVCAR-3 ovarian -52.6% | HS 578T breast -17.8% | NCI/ADR-RES ovarian -7.19%
inactive: SN12C renal 13.2% | TK-10 renal 13.6% | A498 renal 17.6% | CCRF-CEM leukemia 15.7% | OVCAR-5 ovarian 10.7%

COC(=O)C(CCC(=O)CCl)N1C(=O)c2ccccc2C1=O (configuration not stated)
inactive: SK-MEL-2 melanoma 67.4% | EKVX NSCLC 108% | SN12C renal 69.9% | UO-31 renal 48.4% | TK-10 renal 54% | ACHN renal 71.2% | CAKI-1 renal 67.9% | A498 renal 123% | MOLT-4 leukemia 42.6% | OVCAR-5 ovarian 79.3% | OVCAR-4 ovarian 72.9% | SK-OV-3 ovarian 113% | IGROV1 ovarian 27.2% | OVCAR-3 ovarian 19.2% | HS 578T breast 85.3% | NCI/ADR-RES ovarian 83.5%
active: CCRF-CEM leukemia 5.21% | SR leukemia 8.24% | RPMI-8226 leukemia -8.21%

CCN(CC)Cc1cc(Nc2ccnc3cc(Cl)ccc23)cc(-c2ccc(Cl)cc2)c1O
inactive: SK-MEL-2 melanoma 80.1% | SN12C renal 23.6% | ACHN renal 57.1% | CAKI-1 renal 54.8% | A498 renal 48.9% | CCRF-CEM leukemia 45% | MOLT-4 leukemia 24% | OVCAR-5 ovarian 54.2% | SK-OV-3 ovarian 48.1% | NCI/ADR-RES ovarian 19.9%
active: EKVX NSCLC 2.25% | UO-31 renal -21.4% | TK-10 renal 5.81% | SR leukemia -22.7% | RPMI-8226 leukemia 6% | OVCAR-8 ovarian 9.58% | IGROV1 ovarian -6.07% | OVCAR-3 ovarian -44.1% | HS 578T breast -33.5%

C[C@@H](C[C@H](CC1CC1)c1ccccc1)c1ccc2ccccc2c1
inactive: SK-MEL-2 melanoma 109% | EKVX NSCLC 101% | SN12C renal 103% | UO-31 renal 90.1% | TK-10 renal 105% | ACHN renal 106% | CAKI-1 renal 92.9% | A498 renal 100% | CCRF-CEM leukemia 96.4% | MOLT-4 leukemia 105% | SR leukemia 106% | RPMI-8226 leukemia 98.8% | OVCAR-8 ovarian 106% | OVCAR-5 ovarian 107% | OVCAR-4 ovarian 96.1% | SK-OV-3 ovarian 117% | IGROV1 ovarian 101% | OVCAR-3 ovarian 113% | HS 578T breast 108% | NCI/ADR-RES ovarian 105%

CCOC(C)(c1ccc(Cl)cc1)C1CCNCC1 (configuration not stated)
inactive: SK-MEL-2 melanoma 106% | EKVX NSCLC 72.9% | SN12C renal 100% | UO-31 renal 80.6% | TK-10 renal 96.1% | ACHN renal 98.4% | CAKI-1 renal 100% | A498 renal 86.1% | CCRF-CEM leukemia 109% | MOLT-4 leukemia 81.7% | SR leukemia 88.1% | RPMI-8226 leukemia 114% | OVCAR-8 ovarian 100% | OVCAR-5 ovarian 102% | SK-OV-3 ovarian 96.1% | IGROV1 ovarian 115% | OVCAR-3 ovarian 110% | HS 578T breast 92.7% | NCI/ADR-RES ovarian 92.5%

COc1ccc(NC(=O)/C=C/c2ccc(Cl)c(Cl)c2)cn1
inactive: SK-MEL-2 melanoma 101% | EKVX NSCLC 83.7% | SN12C renal 88.9% | UO-31 renal 74.1% | TK-10 renal 78.3% | ACHN renal 93.4% | CAKI-1 renal 59.3% | A498 renal 65.6% | CCRF-CEM leukemia 32.9% | MOLT-4 leukemia 44.4% | SR leukemia 95.2% | RPMI-8226 leukemia 49.7% | OVCAR-8 ovarian 61.1% | OVCAR-5 ovarian 84.6% | OVCAR-4 ovarian 20.5% | SK-OV-3 ovarian 101% | IGROV1 ovarian 67.8% | OVCAR-3 ovarian 96.6% | HS 578T breast 92.6%
active: NCI/ADR-RES ovarian 1.03%

O=C(OCc1ccc2c(Br)cc(Br)c(O)c2n1)c1cc2ccccc2[nH]1
inactive: SK-OV-3 ovarian 68.8%
active: SK-MEL-2 melanoma -20.6% | EKVX NSCLC -65.5% | SN12C renal -79.2% | UO-31 renal -100% | TK-10 renal -94.2% | ACHN renal -100% | CAKI-1 renal -97.6% | A498 renal -1.86% | CCRF-CEM leukemia 2.81% | MOLT-4 leukemia -8.64% | SR leukemia 3.2% | RPMI-8226 leukemia -25.2% | OVCAR-5 ovarian -85.4% | OVCAR-4 ovarian -21.2% | IGROV1 ovarian -91.5% | OVCAR-3 ovarian -80.8% | HS 578T breast -4.51% | NCI/ADR-RES ovarian -55.2%

COc1cc(NCCCCC(C)N)c2nccc(C)c2c1 (configuration not stated)
inactive: SK-MEL-2 melanoma 105% | EKVX NSCLC 78.3% | SN12C renal 87.1% | UO-31 renal 38.2% | TK-10 renal 99.1% | ACHN renal 94% | CAKI-1 renal 94.8% | A498 renal 68.6% | CCRF-CEM leukemia 99.7% | MOLT-4 leukemia 81.7% | SR leukemia 98.7% | RPMI-8226 leukemia 75.2% | OVCAR-8 ovarian 97% | OVCAR-5 ovarian 81.6% | SK-OV-3 ovarian 93.3% | IGROV1 ovarian 71.3% | OVCAR-3 ovarian 73.5% | HS 578T breast 80.2% | NCI/ADR-RES ovarian 100%
